Reference: PubChem BioAssay AID743147 (Broad Institute, 2013)
Calls of active or inactive are those of the source.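 The calls were made as follows: active = ATP luminescence loss from cell killing, with fitted half-maximal dose at or below the top valid tested dose; inconclusive = flat curve with partial loss of 30 to 70%, or poor fit; inactive = the rest.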

Test: HEK293T cell cytotoxicity, dose response, cytotoxicity control, CellTiter-Glo luminescence, dry powder, set 5 (AID 743147)
Settings: HEK293T viability, CellTiter-Glo ATP luminescence, 72 h; series mostly up to 26 µM
In the case of `C[C@H]1CC(=O)NN=C1c1ccc(N2CCOCC2)c(F)c1`, the outcome is reported as “inactive”. With `COc1cc2c(cc1OC)-c1cc(=Nc3c(C)cc(C)cc3C)n(C)c(=O)n1CC2` the outcome was “inactive”. For `CC(=O)Nc1ccc(C2=NNC(=O)C[C@H]2C)cc1[N+](=O)[O-]`, the outcome was “inactive”. In the case of `C[C@@H]1CC(=O)NN=C1c1ccc(N2CCOCC2)c(F)c1`, the outcome is reported as “inactive”. In the case of `O=C1CN2Cc3c(ccc(Cl)c3Cl)N=C2N1`, the outcome is reported as “inactive”. For `C[C@@H]1CC(=O)NN=C1c1ccc(N2CCOCC2)cc1`, the outcome was “inactive”. With `C[C@@H]1CC(=O)NN=C1c1ccc(Cl)cc1` the outcome was “inactive”. With `CCN(CC)c1ccc(C2=NNC(=O)CC2C)cc1[N+](=O)[O-]` (stereo not drawn) the outcome was “inactive”. With `Cn1c(NC(=O)c2ccccc2)nc2ccccc21` the outcome was “inactive”. For `C[C@@H]1CC(=O)NN=C1c1ccc(C2CCCCC2)cc1`, the outcome was “inactive”. In the case of `C[C@@H]1CC(=O)NN=C1c1ccc(F)c(F)c1`, the outcome is reported as “inactive”. With `C[C@@H]1CC(=O)NN=C1c1ccc(-c2cncnc2)cc1` the outcome was “inactive”. For `CCN1N=C(c2ccc(N(CC)CC)cc2)[C@H](C)CC1=O`, the outcome was “inactive”.
